The source of these data is ChEMBL document CHEMBL4513135, “CO-ADD screening of IQOG CSIS (Spain) compounds”.

Measured potencies and affinities stand elsewhere.

The test system of one test is Staphylococcus aureus. To be noted: Concentration 32 ug.mL-1; ASSAY_TEST Inhibition of Bacterial Growth; detection method Absorption (OD600); MEDIA CAMHB; plate type 384well; NBS; CORNING #3640; time 18 hr.
Usually Inhibition stands for the change of the read-out against control, counted positive when it falls. On to `O=C(N[C@H]1CC[C@@H](Br)[C@@H](Br)C1)C(F)(F)F`, for which the Inhibition is on record as 24.31%.

Regarding `CC1=NC(=Cc2ccc([N+](=O)[O-])cc2)C(=O)O1`, the Inhibition is 3.5%.

On to `Cl.ClCCCN1CCCCC1`, for which the Inhibition is listed as 19.47%.

For the compound `CCOc1nc2nc(C)c(C=C3CCN(Cc4ccccc4)CC3)cc2c(-c2ccccc2)c1C#N`, the Inhibition is on record as 33.88%.

For `Cc1nn(-c2ccccc2)c2ncnc(NCc3ccccc3)c12`, the Inhibition was determined as 16.34%.

Take `Cc1ccc2nc(Cl)c(/C=N/N)cc2c1`: the Inhibition was found to be 28.8%.

As for `COc1ccc(C2c3c(ccc4ccccc34)OC(=N)C2(Br)C#N)cc1OC` (stereo not drawn), the Inhibition turned out to be 9.13%.

`CN(Cc1cn(Cc2ccccc2)nn1)Cc1cc2cc(OCCCC3CCN(Cc4ccccc4)CC3)ccc2n1C`: the Inhibition is 10.05%.

In the case of `COc1ccc(C2C(C#N)=C(N)Oc3c2ccc2ccccc32)cc1` (stereo not drawn), the Inhibition was 21.39%.

Consider `CCOC(=O)c1c(C)nc(N)c(C#N)c1-c1cccs1`, for which the Inhibition is 5.52%.

`COc1cccc(C2C(C#N)=C(N)Oc3[nH]nc(C)c32)c1` (stereo not drawn): the Inhibition amounted to 6.27%.

Consider `CCCCCCC(C)NNC(=O)c1cc2ccccc2[nH]1` (stereo not drawn), for which the Inhibition is on record as -0.84%.

Turning to `C#CCNc1[nH]c2ccc(O)cc2c1C#N`, the Inhibition worked out at 30.3%.

With `Nc1c2c(nc3c1C(c1ccc(Cl)c(Cl)c1)c1ccc4ccccc4c1O3)CCCC2` (stereo not drawn), the Inhibition is -15.84%.

Turning to `CN(N=O)C(=O)NC1(C(=O)O)CC1c1ccccc1` (stereo not drawn), the Inhibition turned out to be 15%.

In the case of `COc1ccc(C2C(C#N)=C(N)Oc3c2ccc2ccccc32)c(OC)c1` (stereo not drawn), the Inhibition worked out at 5.1%.

Consider `CC(=O)Oc1ccc(C=C2N=C(C)OC2=O)cc1`, for which the Inhibition amounted to 8.81%.

For `CN(C)c1nc(N)c(C#N)cc1C#N`, the Inhibition is 20.41%.

On to `O=C(NCc1ccccc1)c1cc2ccccc2[nH]1`, for which the Inhibition was 5.56%.

As to `CCOc1nc(N)c(C#N)cc1C#N`, the Inhibition amounted to 33.34%.

In the case of `CCOC(=O)c1c(C)nc(/N=N/c2nc(C)c(C(=O)OCC)c(-c3ccccc3)c2C#N)c(C#N)c1-c1ccccc1`, the Inhibition is 11.27%.

In the case of `NNC(=O)C1(NC(=O)c2ccccc2)CC1c1cccc(O)c1` (stereo not drawn), the Inhibition came to 12.61%.

Regarding `Cn1ccnc1C1c2c(nc3c(c2N)CCC3)Oc2ccc3ccccc3c21` (stereo not drawn), the Inhibition turned out to be 25.1%.

In the case of `COc1ccc2c(c1)cc(C(=O)Nc1ccccc1)n2C`, the Inhibition is 20.93%.

For the compound `Nc1ccccc1C(=O)N/N=C/c1c[nH]c2ccccc12`, the Inhibition is 7.31%.

For `CC(C)(C)OC(=O)Nc1ccc(Br)cn1`, the Inhibition amounted to 40.42%.

With `N#CC1(Br)C(=N)Oc2ccc3ccccc3c2C1c1cccc([N+](=O)[O-])c1` (stereo not drawn), the Inhibition turned out to be 22.75%.

Consider `N#CC1(Br)C(=NBr)Oc2c(ccc3ccccc23)C1c1cccc([N+](=O)[O-])c1` (stereo not drawn), for which the Inhibition worked out at 34.66%.

As for `CCOC(=O)/C(C#N)=C\c1ccc(C)cc1`, the Inhibition was found to be 28.15%.

Regarding `O=C(N[C@H]1CC[C@H](O)CC1)c1ccccc1`, the Inhibition stood at 23.34%.

Take `CNN=C1N=C(SCc2ccccc2)SC1=O`: the Inhibition stood at 8.05%.

Consider `CC#CCN(C)Cc1cc2cc(OCc3ccccc3)ccc2n1C.O=C(O)C(=O)O`, for which the Inhibition amounted to 7.01%.

Take `COc1cc(CCC(N)=O)ccc1O`: the Inhibition amounted to 8.5%.

For the compound `COc1ccc2c(c1)cc(CN(C)Cc1cn(Cc3ccccc3)nn1)n2C`, the Inhibition worked out at 6.23%.

As to `Cc1nn(-c2ccccc2)c2ncnc(Nc3ccccc3)c12`, the Inhibition was 6.52%.

Regarding `Cc1ccc(S(=O)(=O)N[C@H]2CC[C@H](O)CC2)cc1`, the Inhibition was 22.82%.

Take `CSC1=NC2(CC2c2ccccc2)C(=O)N1C` (stereo not drawn): the Inhibition is recorded as -3.53%.

Turning to `CCOC(N)=CC#N`, the Inhibition is reported as -2.54%.

In the case of `N#Cc1cccnc1Cl`, the Inhibition was 22.89%.

The next test deals with Escherichia coli. The settings on record: Concentration 32 ug.mL-1; ASSAY_TEST Inhibition of Bacterial Growth; detection method Absorption (OD600); MEDIA CAMHB; plate type 384well; NBS; CORNING #3640; time 18 hr.
Turning to `O=C(N[C@H]1CC[C@@H](Br)[C@@H](Br)C1)C(F)(F)F`, the Inhibition is given as -25.88%.

Take `CC1=NC(=Cc2ccc([N+](=O)[O-])cc2)C(=O)O1`: the Inhibition is -3.97%.

`Cl.ClCCCN1CCCCC1`: the Inhibition came to 17.01%.

Turning to `CCOc1nc2nc(C)c(C=C3CCN(Cc4ccccc4)CC3)cc2c(-c2ccccc2)c1C#N`, the Inhibition is -8.83%.

`Cc1nn(-c2ccccc2)c2ncnc(NCc3ccccc3)c12`: the Inhibition was 7.89%.

With `Cc1ccc2nc(Cl)c(/C=N/N)cc2c1`, the Inhibition is given as 25.39%.

Regarding `COc1ccc(C2c3c(ccc4ccccc34)OC(=N)C2(Br)C#N)cc1OC` (stereo not drawn), the Inhibition is recorded as -16.19%.

As for `CN(Cc1cn(Cc2ccccc2)nn1)Cc1cc2cc(OCCCC3CCN(Cc4ccccc4)CC3)ccc2n1C`, the Inhibition was -17.67%.

For `COc1ccc(C2C(C#N)=C(N)Oc3c2ccc2ccccc32)cc1` (stereo not drawn), the Inhibition is -6.99%.

`CCOC(=O)c1c(C)nc(N)c(C#N)c1-c1cccs1`: the Inhibition was -18.22%.

On to `COc1cccc(C2C(C#N)=C(N)Oc3[nH]nc(C)c32)c1` (stereo not drawn), for which the Inhibition came out at 6.61%.

On to `CCCCCCC(C)NNC(=O)c1cc2ccccc2[nH]1` (stereo not drawn), for which the Inhibition is given as 6.64%.

Take `C#CCNc1[nH]c2ccc(O)cc2c1C#N`: the Inhibition is listed as -3.92%.

Consider `Nc1c2c(nc3c1C(c1ccc(Cl)c(Cl)c1)c1ccc4ccccc4c1O3)CCCC2` (stereo not drawn), for which the Inhibition is listed as -11.77%.

On to `CN(N=O)C(=O)NC1(C(=O)O)CC1c1ccccc1` (stereo not drawn), for which the Inhibition came to 11.14%.

Take `COc1ccc(C2C(C#N)=C(N)Oc3c2ccc2ccccc32)c(OC)c1` (stereo not drawn): the Inhibition came out at 0.79%.

For the compound `CC(=O)Oc1ccc(C=C2N=C(C)OC2=O)cc1`, the Inhibition was 9.02%.

On to `CN(C)c1nc(N)c(C#N)cc1C#N`, for which the Inhibition stood at 5.07%.

Turning to `O=C(NCc1ccccc1)c1cc2ccccc2[nH]1`, the Inhibition was 8.05%.

As to `CCOc1nc(N)c(C#N)cc1C#N`, the Inhibition is -14.2%.

As to `CCOC(=O)c1c(C)nc(/N=N/c2nc(C)c(C(=O)OCC)c(-c3ccccc3)c2C#N)c(C#N)c1-c1ccccc1`, the Inhibition is 6.76%.

In the case of `NNC(=O)C1(NC(=O)c2ccccc2)CC1c1cccc(O)c1` (stereo not drawn), the Inhibition came out at 5.57%.

In the case of `Cn1ccnc1C1c2c(nc3c(c2N)CCC3)Oc2ccc3ccccc3c21` (stereo not drawn), the Inhibition is recorded as -9.44%.

Turning to `COc1ccc2c(c1)cc(C(=O)Nc1ccccc1)n2C`, the Inhibition is recorded as -8.29%.

Regarding `Nc1ccccc1C(=O)N/N=C/c1c[nH]c2ccccc12`, the Inhibition stood at 5.27%.

For the compound `CC(C)(C)OC(=O)Nc1ccc(Br)cn1`, the Inhibition is -0.9%.

As for `N#CC1(Br)C(=N)Oc2ccc3ccccc3c2C1c1cccc([N+](=O)[O-])c1` (stereo not drawn), the Inhibition is recorded as -22.9%.

With `N#CC1(Br)C(=NBr)Oc2c(ccc3ccccc23)C1c1cccc([N+](=O)[O-])c1` (stereo not drawn), the Inhibition is -14.11%.

Consider `CCOC(=O)/C(C#N)=C\c1ccc(C)cc1`, for which the Inhibition is 15.07%.

Regarding `O=C(N[C@H]1CC[C@H](O)CC1)c1ccccc1`, the Inhibition is on record as -10.8%.

Consider `CNN=C1N=C(SCc2ccccc2)SC1=O`, for which the Inhibition stood at 4.4%.

With `CC#CCN(C)Cc1cc2cc(OCc3ccccc3)ccc2n1C.O=C(O)C(=O)O`, the Inhibition turned out to be 5.45%.

`COc1cc(CCC(N)=O)ccc1O`: the Inhibition came out at 5.11%.

Take `COc1ccc2c(c1)cc(CN(C)Cc1cn(Cc3ccccc3)nn1)n2C`: the Inhibition is given as -32.11%.

For the compound `Cc1nn(-c2ccccc2)c2ncnc(Nc3ccccc3)c12`, the Inhibition came out at 10.84%.

On to `Cc1ccc(S(=O)(=O)N[C@H]2CC[C@H](O)CC2)cc1`, for which the Inhibition is reported as -6.91%.

With `CSC1=NC2(CC2c2ccccc2)C(=O)N1C` (stereo not drawn), the Inhibition was -1.26%.

As for `CCOC(N)=CC#N`, the Inhibition was found to be 11.63%.

For `N#Cc1cccnc1Cl`, the Inhibition is listed as -20.17%.
